This is an account of results in the antibiotic and cytotoxicity screens of Wong et al. (2023).

Among all 39,000 compounds or so, about 3,300 (8.5%) were called active. Only a selection was taken, and actives are over-represented in it overall.

The assay has as its system HepG2. Description: cytotoxicity call (relative viability < 0.9). The following applies: 10 µM.
In the case of `C[C@@H]1CCCCO[C@H](CN(C)Cc2ccc3c(c2)OCO3)[C@@H](C)CN([C@@H](C)CO)C(=O)c2cc(NS(=O)(=O)c3ccc(Cl)cc3)ccc2O1`, the cytotoxicity call is “inactive”. Consider `C[C@H](CO)N1C[C@H](C)[C@H](CN(C)CC2CCCCC2)Oc2ccc(NC(=O)Nc3cccc4ccccc34)cc2CC1=O`, for which the cytotoxicity call is “inactive”. To `[O-][NH2+]N(CCO)CCO` belongs “inactive”. To `COc1ccc([Si](C)(C)[C@H]2[C@H](CC(=O)N3CCC[C@H]3CO)O[C@@]3(C(=O)N(Cc4cccc(N5C(=O)c6cccc7cccc5c67)c4)c4ccccc43)[C@@H]2C)cc1` belongs “inactive”; to `CCN(CC)C(C)CN1c2ccccc2Sc2ccccc21.Cl` (stereo not drawn), “active”. Then `COc1ccc(NC(=O)N(C)C[C@H]2OCCCC[C@H](C)Oc3ccc(NS(=O)(=O)c4cccs4)cc3C(=O)N([C@H](C)CO)C[C@@H]2C)cc1`, with “inactive”; and `Cc1ccc(S(=O)(=O)Nc2ccc3c(c2)C(=O)N([C@@H](C)CO)C[C@H](C)[C@@H](CN(C)S(C)(=O)=O)OCCCC[C@H](C)O3)cc1`, with “inactive”; and `Cc1noc(C)c1S(=O)(=O)Nc1ccc2c(c1)CC(=O)N([C@@H](C)CO)C[C@H](C)[C@H](CN(C)S(=O)(=O)c1ccc(F)cc1)O2`, with “inactive”.

Consider `NC[C@H](O)c1ccc(O)c(O)c1`, for which the cytotoxicity call was “active”. With `Cc1noc(C)c1S(=O)(=O)N(C)C[C@@H]1Oc2ccc(NC(=O)CCCN(C)C)cc2C(=O)N([C@@H](C)CO)C[C@@H]1C`, the cytotoxicity call was “inactive”. Turning to `O=C(Nc1ccccc1)c1ccccc1O`, the cytotoxicity call is “active”.

Turning to `CNC(=O)Nc1ccc(S(N)(=O)=O)cc1`, the cytotoxicity call is “inactive”.

On to `Cc1cc(C(=O)Nc2cccc3c2O[C@@H](CN(C)Cc2ccc(Oc4ccccc4)cc2)[C@H](C)CN([C@@H](C)CO)C3=O)n(C)n1`, for which the cytotoxicity call is “inactive”. To `COc1cc2c(cc1OC)-c1c(oc3cc4c(cc3c1=O)CCO4)CO2` belongs “inactive”. `CN(C)c1ccc(O)c2c1C[C@@H]1C[C@@H]3[C@@H](N(C)C)C(=O)C(C(N)=O)=C(O)[C@]3(O)C(=O)[C@H]1C2=O`: the cytotoxicity call is “inactive”.

As for `C[C@H](CO)N1C[C@H](C)[C@H](CN(C)Cc2ccc(C(F)(F)F)cc2)Oc2c(NC(=O)C3CCCCC3)cccc2C1=O`, the cytotoxicity call is “inactive”. For the compound `C[C@@H]1CN([C@H](C)CO)S(=O)(=O)c2ccc(C#Cc3ccncc3)cc2O[C@H]1CN(C)C(=O)Nc1ccc2c(c1)OCO2`, the cytotoxicity call was “inactive”.

As for `COc1cc2c(=O)c(-c3ccc4c(c3)OCO4)coc2c2c1OC(C)(C)C=C2`, the cytotoxicity call was “active”. Turning to `C[C@@H]1CN([C@H](C)CO)C(=O)Cc2cc(NS(C)(=O)=O)ccc2O[C@@H]1CN(C)S(C)(=O)=O`, the cytotoxicity call was “inactive”. For the compound `C[C@@H]1CN([C@@H](C)CO)C(=O)c2cc(C#CCc3ccccc3)cnc2O[C@@H]1CN(C)C(=O)C1CCOCC1`, the cytotoxicity call was “inactive”.

Turning to `C[C@H](CO)N1C[C@H](C)[C@@H](CN(C)S(=O)(=O)c2cn(C)cn2)OCCCC[C@H](C)Oc2ccc(NS(C)(=O)=O)cc2C1=O`, the cytotoxicity call is “inactive”. In the case of `CC(C)C1=CC2=CCC3C(C)(C(=O)O)CCCC3(C)C2CC1` (stereo not drawn), the cytotoxicity call was “inactive”. Turning to `O.OCC1OC(OC2C(CO)OC(O)C(O)C2O)C(O)C(O)C1O` (stereo not drawn), the cytotoxicity call was “active”. `CC(C)(c1cc(Br)c(O)c(Br)c1)c1cc(Br)c(O)c(Br)c1`: the cytotoxicity call is “inactive”.

On to `C[C@@H]1CCCCO[C@@H](CN(C)C(=O)NC2CCCCC2)[C@@H](C)CN([C@H](C)CO)C(=O)c2cc(NC(=O)Nc3ccc(F)cc3)ccc2O1`, for which the cytotoxicity call is “inactive”. On to `COc1ccc(S(=O)(=O)Nc2ccc3c(c2)C(=O)N([C@@H](C)CO)C[C@@H](C)[C@H](CN(C)Cc2ccc(Cl)c(Cl)c2)OCCCC[C@@H](C)O3)cc1`, for which the cytotoxicity call is “active”. To `CN(C)CCCNC(=O)C[C@H]1C=C[C@H](NS(=O)(=O)c2ccccc2)[C@H](CO)O1` belongs “inactive”; to `C[C@H]1CN([C@@H](C)CO)C(=O)c2cc(C#CC(C)(C)O)cnc2O[C@@H]1CN(C)C(=O)CN(C)C`, “inactive”. To `CN(C[C@@H](O)CN)S(=O)(=O)c1ccccc1` belongs “inactive”. On to `COc1ccc(NC(=O)Nc2ccc3c(c2)C(=O)N([C@@H](C)CO)C[C@H](C)[C@H](CN(C)S(=O)(=O)c2cccs2)OCCCC[C@@H](C)O3)cc1`, for which the cytotoxicity call was “inactive”. Then `C[C@@H]1CCCCO[C@@H](CN(C)C(=O)Nc2cccc3ccccc23)[C@H](C)CN([C@@H](C)CO)C(=O)c2cc(NS(=O)(=O)c3ccccc3)ccc2O1`, with “inactive”; and `COc1ccc(CN(C)C[C@@H]2OCCCC[C@H](C)Oc3ccc(NC(=O)Nc4ccc5c(c4)OCO5)cc3C(=O)N([C@@H](C)CO)C[C@H]2C)cc1`, with “inactive”; and `Cc1ccc(S[C@]2(C(=O)NCc3ccccc3)CC(=O)N(Cc3ccccc3C(F)(F)F)[C@@H]2c2ccc(CO)cc2I)cc1`, with “inactive”. Take `C[C@H]1CN([C@@H](C)CO)C(=O)Cc2cc(NS(=O)(=O)c3ccccc3)ccc2O[C@H]1CN(C)Cc1ccc(-c2ccccc2)cc1`: the cytotoxicity call was “active”. With `C[C@H]1CN([C@@H](C)CO)C(=O)c2cc(C#Cc3ccccc3)cnc2O[C@H]1CN(C)S(=O)(=O)c1ccccc1F`, the cytotoxicity call was “inactive”. For the compound `C[C@@H]1CN([C@@H](C)CO)S(=O)(=O)c2ccc(Br)cc2O[C@@H]1CN(C)C(=O)NC1CCCCC1`, the cytotoxicity call is “inactive”. Consider `C=CC(C)(O)CCC=C(C)CCC=C(C)C` (stereo not drawn), for which the cytotoxicity call was “active”. As for `C[C@@H]1CN([C@H](C)CO)C(=O)c2cc(NC(=O)Cc3cn(C)c4ccccc34)ccc2O[C@H]1CN(C)Cc1ccc(Oc2ccccc2)cc1`, the cytotoxicity call was “inactive”.

For the compound `Cc1noc(C)c1NC(=O)Nc1ccc2c(c1)C(=O)N([C@H](C)CO)C[C@@H](C)[C@H](CN(C)S(=O)(=O)c1ccc(F)cc1)OCCCC[C@@H](C)O2`, the cytotoxicity call was “inactive”. Then `C[C@@H]1CN([C@H](C)CO)C(=O)c2cc(NS(=O)(=O)c3ccc(F)cc3)ccc2O[C@@H](C)CCCCO[C@@H]1CN(C)CC1CCCCC1`, with “inactive”.

As to `C[C@H](CO)N1C[C@H](C)[C@@H](CN(C)Cc2ccc(-c3ccccc3)cc2)Oc2ccc(NC(=O)Nc3cccc4ccccc34)cc2C1=O`, the cytotoxicity call is “inactive”. Consider `C[C@H](CO)N1C[C@H](C)[C@H](CN(C)Cc2ccc(-c3ccccc3)cc2)Oc2ccc(NS(=O)(=O)c3ccc(Cl)cc3)cc2CC1=O`, for which the cytotoxicity call is “inactive”. Turning to `COCCOC(=O)N1C(=O)[C@@]2(c3cc(C#Cc4ccc(OC)cc4)ccc31)[C@H](c1ccccc1OCCO)N1[C@H](c3ccccc3)[C@H](c3ccccc3)OC(=O)[C@H]1[C@@H]2C(=O)NC[C@H](O)c1ccccc1`, the cytotoxicity call is “inactive”.

In the case of `C[C@@H]1CN([C@H](C)CO)C(=O)c2cc(NC(=O)Nc3cccc4ccccc34)ccc2O[C@@H]1CN(C)Cc1ccc(C(=O)O)cc1`, the cytotoxicity call is “inactive”. `C[C@H](CO)N1C[C@H](C)[C@H](CN(C)Cc2ccc(Cl)c(Cl)c2)Oc2ccc(NC(=O)Nc3ccc(F)cc3)cc2C1=O`: the cytotoxicity call was “active”. With `CC(C)(C)OC(=O)CC[C@@]12N=C(c3ccc(OCCCO)cc3)O[C@@H]1c1ccccc1CN(C(=O)c1ccccc1)C2=O`, the cytotoxicity call is “active”. As to `CO[C@H]1O[C@H](CO)[C@@H](OC(=O)Nc2cccc(F)c2)[C@H](OC(=O)Nc2ccccc2-c2ccccc2)[C@@H]1OC(=O)Nc1ccccc1-c1ccccc1`, the cytotoxicity call was “inactive”. Take `COc1cccc(S(=O)(=O)Nc2ccc3c(c2)[C@H]2C[C@@H](CC(=O)NC4CCCCC4)O[C@@H](CO)[C@H]2O3)c1`: the cytotoxicity call was “inactive”.

On to `COc1ccc2c3c(n(c2c1)C)[C@H](CO)N(CC1CCCC1)C[C@]13CCN(CC1)C(=O)Nc1ccccc1`, for which the cytotoxicity call is “inactive”. To `CC(=O)NS(=O)(=O)c1ccc(N)cc1` [listing 1 of 2 here] belongs “inactive”; to `CC(=O)NS(=O)(=O)c1ccc(N)cc1` [listing 2 of 2 here], “active”; to `COc1nonc1NC(C)=O`, “inactive”. To `Nc1nnc(-c2ccno2)o1` belongs “inactive”.

On to `C[C@H](CO)N1C[C@H](C)[C@H](CN(C)C(=O)Nc2ccc(F)cc2)Oc2ccc(NS(C)(=O)=O)cc2C1=O`, for which the cytotoxicity call was “inactive”. Consider `C[C@@H]1CN([C@@H](C)CO)C(=O)Cc2cc(NS(=O)(=O)c3ccc(Cl)cc3)ccc2O[C@H]1CN(C)Cc1ccc(-c2ccccc2)cc1`, for which the cytotoxicity call is “active”.

`C#CC1(O)CCC2C3CCc4cc(OC5CCCC5)ccc4C3CCC21C` (stereo not drawn): the cytotoxicity call was “inactive”.

As to `C#CCCCCCCCCCCC[C@H](O)C[C@H](O)COC(C)=O.C=CCCCCCCCCCCC[C@H](O)C[C@H](O)COC(C)=O`, the cytotoxicity call was “inactive”.

In the case of `O=C(C[C@H]1CC[C@H](NC(=O)c2cccnc2)[C@H](CO)O1)NCCN1CCCCC1`, the cytotoxicity call was “inactive”. Then `COc1ccc(C#Cc2ccc3c(c2)[C@]2(C(=O)N3)[C@H](c3ccc(O)cc3)N3[C@H](c4ccccc4)[C@H](c4ccccc4)OC(=O)[C@H]3[C@@H]2C(=O)N2CCN(c3ncccn3)CC2)cc1`, with “inactive”; and `CC(=O)N1CCCC(=O)CC1`, with “inactive”. Turning to `C[C@@H]1CN([C@H](C)CO)C(=O)c2cc(/C=C/c3ccccc3)cnc2O[C@@H]1CN(C)C(=O)Nc1ccc(C(F)(F)F)cc1`, the cytotoxicity call was “active”. Take `Cc1cc(O)c(C=O)c2c1C(=O)Oc1c(COC(=O)C=CC(=O)O)c(O)c(C(=O)O)c(C)c1O2`: the cytotoxicity call is “inactive”.

`Cc1ccc(S(=O)(=O)Nc2ccc3c(c2)CC(=O)N([C@@H](C)CO)C[C@H](C)[C@@H](CN(C)Cc2ccc(Cl)c(Cl)c2)O3)cc1`: the cytotoxicity call is “inactive”.

Consider `CNC[C@H]1OCCCC[C@H](C)Oc2ccc(NC(=O)Nc3ccc(C(F)(F)F)cc3)cc2C(=O)N([C@H](C)CO)C[C@@H]1C`, for which the cytotoxicity call was “inactive”.

In the case of `C[C@@H]1CN([C@@H](C)CO)C(=O)c2cc(C#CCc3ccccc3)cnc2O[C@H]1CN(C)C(=O)C1CCOCC1`, the cytotoxicity call was “inactive”.

On to `C[C@H]1CN([C@@H](C)CO)C(=O)c2cccc(NS(=O)(=O)c3ccc(Cl)cc3)c2O[C@H]1CN(C)Cc1ccc(-c2ccccc2)cc1`, for which the cytotoxicity call is “inactive”. Turning to `Cc1noc(C)c1S(=O)(=O)Nc1cccc2c1O[C@H](CN(C)S(C)(=O)=O)[C@H](C)CN([C@@H](C)CO)C2=O`, the cytotoxicity call is “inactive”. In the case of `C[C@@H]1CCCCO[C@@H](CN(C)C(=O)NC2CCCCC2)[C@H](C)CN([C@H](C)CO)C(=O)c2cc(NS(=O)(=O)c3ccc(F)cc3)ccc2O1`, the cytotoxicity call was “inactive”.
